Data on 5 molecules can be found in PubChem BioAssay (NCATS).

The target in experiment [1] is Lysosomal acid glucosylceramidase (Homo sapiens) (UniProt P04062). Description: Glucocerebrosidase-p2 (AID 348; in the data active means potency below about 10 µM; further: potency means the concentration at half of the fitted maximal effect). Conditions: purified GBA, blue fluorogenic substrate, 40 min. The essentials:
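Normal human glucocerebrosidase (0.2 nM) with blue fluorogenic substrate (80 uM final) in citrate/phosphate pH 5.9 with 10mM sodium taurocholate, 0.01% tween-20; 40 min RT, NaOH/glycine stop; fluorescence Ex 365/Em 440; AC50 from a titration from 0.6 nM upwards.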

A short description of experiment [2]: AP1 Signaling Pathway (AID 357; active means well fitted curve in either direction with a large enough effect, not every such curve was filed as active;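 further: ME-180 reporter cells stimulated with EGF at its EC50 level; on the % scale 0 is the no-effect control and ±100 the full control effect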). The note with it: ME-180 AP-1-bla reporter, EGF-induced, beta-lactamase ratio, 5 h; at 7.69 µM (top of the series) unless noted. In short, it runs like this:
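Titration-series screen for positive or negative modulators of EC50 EGF-induced signaling in ME-180 cells carrying an AP-1-driven beta-lactamase reporter. After 5 hours at 37 degrees Celsius, CCF4 460nm/530nm emission ratio gave %Activity; AC50 values derived.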

Experiment [3] concerns the target Cytochrome P450 1A2 (Homo sapiens) (UniProt P05177). Description: p450-cyp1a2 (AID 410; calls by dose curve;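 further: -100% = full effect of reference inhibitor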). In short, it runs like this: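 Read-out is luminescence from luciferin produced by CYP1A2 demethylation of Luciferin-ME (100uM, at Km). Detection reagent stopped the 60 min NADPH-dependent reaction; signals were normalized to 57 uM furafylline.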
Experiment [4] in a line: NFAT Signaling Pathway (AID 444; active means well fitted curve in either direction with a large enough effect, not every such curve was filed as active;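 further: carbachol stimulus at about its EC50 of 1 µM final; on the % scale 0 is the no-effect control and ±100 the full control effect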). The note with it: Jurkat NFAT-bla M1, carbachol, beta-lactamase ratio, 5 h; at 7.69 µM (top of the series) unless noted. The essentials:
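Jurkat cells with NFAT-driven β-lactamase reporter and co-expressed M1 receptor, stimulated with carbachol (final 1 uM, ~EC50), compound titration, 5 h at 37 °C. CCF4 loaded 1 h at RT; 460/530 nm ratio gave %activity and AC50.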

Experiment [5] can be described thus: Stat Signaling Pathway (AID 446; active means well fitted curve in either direction with a large enough effect, not every such curve was filed as active;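 further: ME-180 cervical cancer cells given 40 pM IL-6 alongside compound; SIE-controlled beta-lactamase reporter measured as 460/530 nm FRET emission ratio; on the % scale 0 is the no-effect control and ±100 the full control effect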). Conditions: ME-180 (cervical carcinoma) SIE beta-lactamase reporter, IL-6 stimulated, 5 h; at 7.69 µM (top of the series) unless noted. In short, it runs like this:
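Overnight-plated ME-180 cells bearing a STAT Inducible Element beta-lactamase reporter; 5 h co-exposure to compound and 40 pM IL-6; values normalized to 300 pM IL-6 and 125 nM JAK inhibitor controls.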

The target in experiment [6] is Glucocorticoid receptor (Homo sapiens) (UniProt P04150). Description: GR-EFC Redistribution (AID 451; calls by dose curve; further: potency means the concentration at half of the fitted maximal effect). The note with it: CHO-K1 GR-EFC translocation, beta-gal luminescence, 2 h. In short, it runs like this: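 CHO-K1 cells expressing nuclear EA and GR-ED fragments of b-gal; compounds titrated up to 46 uM final, 2 h at 37 C. GR nuclear translocation read as complemented b-gal luminescence after 1 h RT detection.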
Sequence of Glucocorticoid receptor (Homo sapiens) (P04150 whole entry, looked up, the tested form may be a part): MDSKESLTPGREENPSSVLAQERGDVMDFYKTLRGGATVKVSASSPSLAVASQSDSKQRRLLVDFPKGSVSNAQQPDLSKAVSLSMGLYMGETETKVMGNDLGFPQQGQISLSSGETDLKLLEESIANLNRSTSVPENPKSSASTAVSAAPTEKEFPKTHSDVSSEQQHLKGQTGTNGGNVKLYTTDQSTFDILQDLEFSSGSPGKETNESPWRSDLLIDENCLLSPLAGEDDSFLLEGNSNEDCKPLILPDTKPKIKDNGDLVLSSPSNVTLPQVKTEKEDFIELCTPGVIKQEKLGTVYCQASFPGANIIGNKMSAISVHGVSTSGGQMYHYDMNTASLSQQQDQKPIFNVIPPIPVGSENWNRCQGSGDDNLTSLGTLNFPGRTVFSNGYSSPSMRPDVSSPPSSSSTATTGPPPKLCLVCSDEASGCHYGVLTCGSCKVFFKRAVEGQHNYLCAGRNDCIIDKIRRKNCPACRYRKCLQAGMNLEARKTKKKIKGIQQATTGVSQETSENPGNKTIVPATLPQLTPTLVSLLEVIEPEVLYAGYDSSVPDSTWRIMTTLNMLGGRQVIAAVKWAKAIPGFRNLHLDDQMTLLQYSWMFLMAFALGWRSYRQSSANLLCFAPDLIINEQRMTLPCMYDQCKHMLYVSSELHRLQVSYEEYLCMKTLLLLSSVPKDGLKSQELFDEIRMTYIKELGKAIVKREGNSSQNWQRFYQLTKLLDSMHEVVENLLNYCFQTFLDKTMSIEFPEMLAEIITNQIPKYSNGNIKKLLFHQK

For experiment [7], the target named is Mitogen-activated protein kinase 10 (Mus musculus) (UniProt Q61831). Description: JNK3 AlphaScreen Assay (AID 530; active means well fitted curve in either direction with a large enough effect, not every such curve was filed as active;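 further: kinase came from lysate of stimulated human HepG2 cells; signal reports phosphorylation of biotinylated GST-cJun 1-79 at Ser73 with 10 µM ATP; on the % scale 0 is the no-effect control and ±100 the full control effect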). The essentials:
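HepG2 lysate (IL-1b/TNFa pre-activated) + biotin-GST-cJun 1-79 + anti-pSer73 cJun; cpd titration, 15 min RT; ATP 10 uM start; Tris pH 7.6, MgCl2, DTT, vanadate; beads in EDTA buffer; AlphaScreen.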
For orientation: Bead proximity is the source of the signal in Alpha formats.

Experiment [8] has as its target 3',5'-cyclic-AMP phosphodiesterase 4B (Homo sapiens) (UniProt Q07343). The experiment is described as follows: qHTS Assay for Inhibitors of PDE-IV (AID 607; active means well fitted activation curve with a large enough effect in the main read-out, with a control signal flat, not every such curve was filed as active; further: % of control where 0% means no effect). The essentials: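 Live HEK293 cells with a modified cyclic nucleotide-gated (CNG) channel report intracellular cAMP via membrane-potential dye fluorescence (ex 535/em 590 nm). Endogenous PDE-IV was targeted. Compounds were tested at up to 22.9 uM final; RO 20-1724 100 uM served as control.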
For orientation: qHTS replaces the single test concentration by a dilution series.

Experiment [9] concerns the target Cytochrome P450 3A4 (Homo sapiens) (UniProt P08684). Description: qHTS Assay for Inhibitors and Substrates of Cytochrome P450 3A4 (AID 884). Further: nearly all actives have a fitted effect of over 50% in size. Further: potency means the concentration at half of the fitted maximal effect. The essentials: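 Luminescent readout of luciferin produced by CYP3A4 (20 nM) dealkylation of Luciferin-PPXE, 25 uM (its KM). NADPH-driven reaction ran 60 min at RT after 10 min compound preincubation; data scaled to 57 uM ketoconazole as 100% inhibition.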

The target is the same in experiment [10]. The experiment is described as follows: qHTS Assay for Activators of Cytochrome P450 3A4 (AID 885). Further: nearly all actives have a fitted effect of over 65% in size. The essentials: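 Using 20nM recombinant human CYP3A4 in potassium phosphate (200mM), substrate Luciferin-PPXE at 25uM, luminescent luciferin detection followed a 60-min RT NADPH reaction; data scaled to 57 uM ketoconazole.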
A short description of experiment [11]: qHTS Assay for Lipid Storage Modulators (AID 1519; calls by dose curve). The note with it: Drosophila S3 cells, BODIPY lipid droplet/cell ratio, laser cytometry, cells loaded with oleic acid; for activity change, negative = inhibition: at 57.5 µM (top of the series). The essentials: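 Cells seeded at 5,000 per well were treated with compounds over a concentration series and loaded with oleic acid (400 uM, as added). Lipid droplet fluorescence (488 nm excitation, 500-530 nm channel) was read by laser-scanning cytometry and normalized to 20 uM Triacsin C.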

Experiment [12] deals with Rap guanine nucleotide exchange factor 3 (Homo sapiens) (UniProt O95398). The experiment is described as follows: Confirmatory qHTS for antagonist of cAMP-regulated guanine nucleotide exchange factor 3 (EPAC1) (AID 1645880).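 Further: plate controls were DMSO only for no effect and full effect of the ATA control for full effect; nearly all actives have a fitted effect of over 55% in size.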 The essentials: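 Released BODIPY-GDP fluoresces less than Rap1-bound BODIPY-GDP; the signal is followed at 480/540 nm at 5-min intervals over 30 min, after 5 min at room temperature. Reactions contain 100 nM EPAC1, 250 nM RAP1B-BODIPY-GDP and 50 uM GDP; results are normalized to ATA and DMSO.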
Sequence of Rap guanine nucleotide exchange factor 3 (Homo sapiens) (O95398 whole entry, looked up): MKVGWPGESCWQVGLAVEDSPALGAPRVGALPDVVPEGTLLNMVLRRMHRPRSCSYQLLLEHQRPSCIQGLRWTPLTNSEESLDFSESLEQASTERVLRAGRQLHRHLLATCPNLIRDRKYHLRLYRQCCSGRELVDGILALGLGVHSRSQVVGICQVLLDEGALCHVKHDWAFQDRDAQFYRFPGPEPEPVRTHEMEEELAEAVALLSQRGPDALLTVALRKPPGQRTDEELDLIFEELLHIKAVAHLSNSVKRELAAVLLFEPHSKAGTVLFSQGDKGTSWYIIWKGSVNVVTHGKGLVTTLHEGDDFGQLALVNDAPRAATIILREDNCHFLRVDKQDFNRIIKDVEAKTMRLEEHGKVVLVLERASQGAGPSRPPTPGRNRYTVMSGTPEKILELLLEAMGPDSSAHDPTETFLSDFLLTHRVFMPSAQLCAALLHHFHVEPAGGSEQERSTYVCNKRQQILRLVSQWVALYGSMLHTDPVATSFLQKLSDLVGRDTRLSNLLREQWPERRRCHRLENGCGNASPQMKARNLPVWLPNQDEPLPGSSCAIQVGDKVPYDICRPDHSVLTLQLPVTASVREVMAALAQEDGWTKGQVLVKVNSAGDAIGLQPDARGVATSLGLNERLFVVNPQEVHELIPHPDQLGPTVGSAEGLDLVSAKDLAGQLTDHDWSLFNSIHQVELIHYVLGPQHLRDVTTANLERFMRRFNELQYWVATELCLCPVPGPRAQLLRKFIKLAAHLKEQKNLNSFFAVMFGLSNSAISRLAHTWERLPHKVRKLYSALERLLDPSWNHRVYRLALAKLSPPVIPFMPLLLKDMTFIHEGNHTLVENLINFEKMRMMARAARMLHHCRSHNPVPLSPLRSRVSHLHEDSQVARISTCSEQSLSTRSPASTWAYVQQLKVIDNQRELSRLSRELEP

Experiment [13] shares this target. The experiment is described as follows: Confirmatory qHTS for agonist of cAMP-regulated guanine nucleotide exchange factor 3 (EPAC1) (AID 1645881).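 Further: EPAC1 catalysed release of BODIPY-GDP from Rap1B seen as fluorescence loss; nearly all actives have a fitted effect of over 75% in size.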
The target of experiment [14] is Rap guanine nucleotide exchange factor 4 (Homo sapiens) (UniProt Q8WZA2). The experiment is described as follows: Confirmatory qHTS for agonist of cAMP-regulated guanine nucleotide exchange factor 4 (EPAC2) (AID 1645884).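 Further: nucleotide exchange releases bodipy-GDP from Rap1 and this lowers its fluorescence; on the % scale 0 is the no-effect control and ±100 the full control effect; nearly all actives have a fitted effect of over 65% in size.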
Sequence of Rap guanine nucleotide exchange factor 4 (Homo sapiens) (Q8WZA2 whole entry, looked up): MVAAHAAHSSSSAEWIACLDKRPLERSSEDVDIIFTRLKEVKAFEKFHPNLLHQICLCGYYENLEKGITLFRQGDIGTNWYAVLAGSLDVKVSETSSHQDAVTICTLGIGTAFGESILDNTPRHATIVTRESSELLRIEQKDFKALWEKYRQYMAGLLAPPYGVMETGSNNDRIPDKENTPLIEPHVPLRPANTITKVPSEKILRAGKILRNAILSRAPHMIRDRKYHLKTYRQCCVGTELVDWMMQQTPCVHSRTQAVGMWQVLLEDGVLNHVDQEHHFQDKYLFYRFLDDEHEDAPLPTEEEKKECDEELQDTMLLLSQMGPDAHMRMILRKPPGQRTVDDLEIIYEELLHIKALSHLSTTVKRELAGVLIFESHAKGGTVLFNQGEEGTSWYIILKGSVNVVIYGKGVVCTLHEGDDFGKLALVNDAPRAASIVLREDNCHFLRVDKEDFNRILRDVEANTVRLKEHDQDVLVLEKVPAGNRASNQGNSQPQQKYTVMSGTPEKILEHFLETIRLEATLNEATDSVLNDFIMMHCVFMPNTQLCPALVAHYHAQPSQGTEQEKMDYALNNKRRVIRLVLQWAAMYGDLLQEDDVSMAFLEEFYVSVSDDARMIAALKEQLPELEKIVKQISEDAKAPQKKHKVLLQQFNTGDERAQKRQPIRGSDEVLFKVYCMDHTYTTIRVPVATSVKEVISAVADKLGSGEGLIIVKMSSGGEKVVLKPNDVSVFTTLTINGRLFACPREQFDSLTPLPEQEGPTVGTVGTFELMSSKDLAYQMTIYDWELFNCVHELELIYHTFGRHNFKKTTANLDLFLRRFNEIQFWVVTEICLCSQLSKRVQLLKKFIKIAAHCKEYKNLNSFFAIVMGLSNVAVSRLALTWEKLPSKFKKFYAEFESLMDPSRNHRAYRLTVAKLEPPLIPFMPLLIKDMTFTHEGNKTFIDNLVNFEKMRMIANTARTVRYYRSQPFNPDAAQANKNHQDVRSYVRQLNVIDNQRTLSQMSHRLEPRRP
Experiment [15] has the same target. Description: Confirmatory qHTS for antagonist of cAMP-regulated guanine nucleotide exchange factor 4 (EPAC2) (AID 1645885). Further: nearly all actives have a fitted effect of over 25% in size. Further: potency means the concentration at half of the fitted maximal effect.
A short description of experiment [16]: Confirmation and Secondary Assay for Modulators of Hemoglobin Beta Chain Splicing at IVS2 705 locus (AID 930).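 Further: HeLa cells stably expressing the EGFP-705 splicing reporter; GFP fluorescence per well restored by corrected splicing of the IVS2-705 intron in EGFP; % of control where 0% means no effect.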 In short, it runs like this:
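Stable HeLa line with EGFP disrupted by mutant beta-globin intron 2 (705). Overnight attachment, then 2 days of compound at 37C, 5% CO2. Signal: peak GFP intensity summed over objects 5-250 µm.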

Experiment [17] can be described thus: Confirmation and Secondary Assay for Modulators of Hemoglobin Beta Chain Splicing at IVS2 654 locus (AID 910).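 Further: HeLa cells stably carrying EGFP split by mutant beta-globin IVS2-654 intron; % of control where 0% means no effect.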 In short, it runs like this:
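HeLa cells stably expressing EGFP interrupted by β-globin IVS2-654 intron, seeded overnight in Opti-MEM/2% FCS, then treated 2 days at 37 °C. Restored splicing read as total peak GFP intensity per well by laser scanning cytometry (488 nm excitation, 500–520 nm emission); 500 nM antisense PNA as control.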

Experiment [18] has as its target Ubiquitin carboxyl-terminal hydrolase 1 (Homo sapiens) (UniProt O94782). The experiment is described as follows: Inhibitors of USP1/UAF1: Pilot qHTS (AID 504865).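 Further: rhodamine fluorescence freed from ubiquitin-rhodamine substrate followed over time; top concentration of the series differs between compounds; on the % scale 0 is the no-effect control and ±100 the full control effect; nearly all actives have a fitted effect of over 35% in size.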 In short, it runs like this: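 USP1/UAF1 complex at 1 nM preincubated 15 min at room temperature with compound, then Ub-Rho substrate added at 150 nM final. Fluorescence (480/540 nm) read kinetically in 50 mM HEPES pH 7.8, 0.5 mM EDTA, 1 mM TCEP, 0.1 mg/ml BSA, 0.01% Tween-20.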

The target of experiment [19] is Glucocorticoid receptor (Homo sapiens) (UniProt P04150). Description: GR-GFP Redistribution (AID 450;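 active means compounds whose dose series gives a full or clear partial fitted curve of increased nuclear translocation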; further: potency means the concentration at half of the fitted maximal effect). Conditions: U2OS GR-GFP nuclear translocation, laser cytometry, 2 h.
[20] abbreviates: measured here: cell count channel max response.
Setting [21] is: measured here: lipid channel max response.

Records with an inconclusive call do not appear. The source made the active and inactive calls. Unless noted, the call rests on the fitted dose curve; in most records, active means well fitted curve in the direction sought with a large enough effect; inconclusive means small, poorly fitted or top-dose-only effect, or another doubt; inactive means no such curve, though single readings can be large; an effect the other way counts as inactive or inconclusive.

Sequence of Cytochrome P450 3A4 (Homo sapiens) (P08684 whole entry, looked up): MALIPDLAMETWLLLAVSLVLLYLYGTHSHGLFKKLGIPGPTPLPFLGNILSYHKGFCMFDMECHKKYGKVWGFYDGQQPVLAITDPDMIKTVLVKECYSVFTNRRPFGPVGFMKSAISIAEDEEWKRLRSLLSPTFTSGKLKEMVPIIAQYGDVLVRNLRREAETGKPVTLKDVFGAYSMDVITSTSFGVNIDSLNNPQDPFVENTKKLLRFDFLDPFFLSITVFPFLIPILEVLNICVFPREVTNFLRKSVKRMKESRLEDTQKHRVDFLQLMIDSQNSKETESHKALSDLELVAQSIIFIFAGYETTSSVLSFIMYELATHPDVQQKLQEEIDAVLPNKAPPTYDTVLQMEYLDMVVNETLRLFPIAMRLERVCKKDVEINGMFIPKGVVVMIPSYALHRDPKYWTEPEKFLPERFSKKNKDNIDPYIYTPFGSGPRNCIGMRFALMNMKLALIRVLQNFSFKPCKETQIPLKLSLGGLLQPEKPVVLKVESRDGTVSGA
Sequence of 3',5'-cyclic-AMP phosphodiesterase 4B (Homo sapiens) (Q07343 whole entry, looked up): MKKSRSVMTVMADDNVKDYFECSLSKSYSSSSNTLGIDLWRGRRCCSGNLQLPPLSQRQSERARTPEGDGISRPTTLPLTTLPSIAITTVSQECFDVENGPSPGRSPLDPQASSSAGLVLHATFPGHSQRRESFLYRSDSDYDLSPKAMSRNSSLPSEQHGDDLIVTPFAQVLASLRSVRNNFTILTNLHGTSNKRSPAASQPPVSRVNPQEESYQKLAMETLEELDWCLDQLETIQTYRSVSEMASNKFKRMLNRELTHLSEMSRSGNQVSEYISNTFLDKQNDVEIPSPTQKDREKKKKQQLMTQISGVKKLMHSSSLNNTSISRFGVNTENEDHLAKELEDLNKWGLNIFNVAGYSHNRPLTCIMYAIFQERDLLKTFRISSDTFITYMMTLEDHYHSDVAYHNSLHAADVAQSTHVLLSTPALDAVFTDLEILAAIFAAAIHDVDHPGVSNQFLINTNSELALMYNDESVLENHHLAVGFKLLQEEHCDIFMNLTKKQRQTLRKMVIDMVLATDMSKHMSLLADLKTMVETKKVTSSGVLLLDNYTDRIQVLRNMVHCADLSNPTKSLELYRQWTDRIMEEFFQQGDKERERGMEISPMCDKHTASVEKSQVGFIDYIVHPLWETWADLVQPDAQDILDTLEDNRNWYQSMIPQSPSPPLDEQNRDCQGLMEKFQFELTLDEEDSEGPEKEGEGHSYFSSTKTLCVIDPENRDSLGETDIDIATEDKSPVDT
Sequence of Ubiquitin carboxyl-terminal hydrolase 1 (Homo sapiens) (O94782 whole entry, looked up): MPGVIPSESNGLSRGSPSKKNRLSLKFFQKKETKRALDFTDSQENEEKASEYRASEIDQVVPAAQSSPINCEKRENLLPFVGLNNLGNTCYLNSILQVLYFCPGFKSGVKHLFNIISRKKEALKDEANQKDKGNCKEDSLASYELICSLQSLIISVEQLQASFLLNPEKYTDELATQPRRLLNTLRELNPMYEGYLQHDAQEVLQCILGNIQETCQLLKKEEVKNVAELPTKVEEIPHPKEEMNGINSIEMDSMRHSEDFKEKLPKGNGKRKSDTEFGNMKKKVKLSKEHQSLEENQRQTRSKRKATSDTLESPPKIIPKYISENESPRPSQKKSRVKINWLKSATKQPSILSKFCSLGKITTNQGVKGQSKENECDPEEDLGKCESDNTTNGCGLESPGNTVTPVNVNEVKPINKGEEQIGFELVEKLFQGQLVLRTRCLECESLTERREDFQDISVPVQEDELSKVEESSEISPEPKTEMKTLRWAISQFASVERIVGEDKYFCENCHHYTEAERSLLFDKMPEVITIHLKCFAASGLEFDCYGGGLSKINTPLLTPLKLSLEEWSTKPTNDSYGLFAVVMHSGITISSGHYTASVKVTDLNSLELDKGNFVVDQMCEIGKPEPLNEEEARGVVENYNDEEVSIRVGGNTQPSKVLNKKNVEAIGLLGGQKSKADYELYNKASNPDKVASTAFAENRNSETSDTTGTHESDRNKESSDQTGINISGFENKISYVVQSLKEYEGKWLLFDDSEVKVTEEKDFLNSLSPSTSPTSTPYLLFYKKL

`O=C(c1cccc(F)c1)N1CCC[C@@]2(CCN(C(c3ccccc3)c3ccccc3)C2)C1`: the Potency was > 11.4 µM (inactive) in experiment [1], > 46 µM (inactive) in [6] and 3.98 µM (active) in experiment [9]. The activity change, negative = inhibition was 28.8% (inactive) in experiment [2], 0.838% (inactive) in experiment [4] and -11.6% (inactive) in experiment [11]. Moreover, the Potency entry in experiment [3], in experiment [7], in [8], in experiment [10], in experiment [12] and in experiment [13] was “inactive” in each case. The Potency result in experiment [14] and in [15] was “inactive” in each case. Besides, the activity, negative = inhibition in experiment [5] was 12.6% (inactive). The max response in experiment [11] (setting [20]) was 5.27%; in experiment [11] (setting [21]) it was -12.6%.

For the molecule `COC(=O)c1c(OC)cc2c(c1C)Oc1c(Cl)c(OC(C)=O)c(Cl)c(C)c1C(=O)O2`, the Potency is 15.8 µM (active) in experiment [9] and 11.1 µM (active) in experiment [15]. Besides, the Potency entry in experiment [10], in [12], in experiment [13] and in experiment [14] was “inactive” in each case. For the same molecule, the outcome in [16] was inactive. Moreover, the activity change, negative = inhibition in experiment [11] is 5.48% (inactive). Further, the max response in experiment [11] (setting [20]) came out at 2.97%; in experiment [11] (setting [21]) it was 13%.

With `COc1cc(C/C=C/c2ccccc2)c(OC)cc1O`, the Potency entry in experiment [10], in experiment [17], in [18], in [12], in experiment [13] and in [14] was “inactive” in each case. Also, in [15], the Potency entry was “inactive”. Besides, in [16], the call was inactive. For the same molecule, the activity change, negative = inhibition in experiment [11] is 1.85% (inactive). Besides, the max response was 4.35% in [11] (setting [20]) and 7.15% in experiment [11] (setting [21]).

For the molecule `O=c1c(O)c(-c2ccc(O)c(O)c2)oc2c(OC3OC(CO)C(O)C(O)C3O)c(O)cc(O)c12` (configuration not stated), the Potency result in experiment [10], in [18], in [12], in experiment [13], in [14] and in [15] was “inactive” in each case. In experiment [11], the activity change, negative = inhibition was 0.918% (inactive). For the same molecule, the max response in experiment [11] (setting [20]) was -2.75%; in experiment [11] (setting [21]) it was 7.27%.

For the molecule `COc1c(-c2ccc(O)c(O)c2)oc2cc(O)cc(O)c2c1=O`, the Potency in [19] and in experiment [6] was > 46 µM (inactive) each time. The Potency entry in experiment [8], in experiment [9], in experiment [13], in experiment [14] and in experiment [15] was “inactive” each time. The activity change, negative = inhibition in [11] is 0.206% (inactive). Moreover, the max response in experiment [11] (setting [20]) is -16.5%; in [11] (setting [21]), -17.7%.
